The values that follow come from PubChem BioAssay (NCATS).

Test [1] concerns the target Ubiquitin carboxyl-terminal hydrolase 1 (Homo sapiens) (UniProt O94782). Nature of the test: Inhibitors of USP1/UAF1: Pilot qHTS (AID 504865).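 Note: rhodamine fluorescence freed from ubiquitin-rhodamine substrate followed over time; top concentration of the series differs between compounds; nearly all actives have a fitted effect of over 35% in size.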 In a few lines: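 Kinetic fluorescence assay: 1nM USP1/UAF1, 15 min compound preincubation, then 150nM Ub-Rho; 480/540 nm.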
(In general: In qHTS, concentration-response curves come from the screen itself.)

For test [2], the target named is Luciferin 4-monooxygenase (Photinus pyralis) (UniProt P08659). Nature of the test: Biochemical firefly luciferase enzyme assay for NPC (AID 624030).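 Note: purified P. pyralis luciferase at 10 nM with luciferin and ATP substrate; nearly all actives have a fitted effect of over 70% in size.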 In a few lines:
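Direct inhibition of firefly luciferase enzyme (10 nM final, 50 mM Tris Acetate) assessed by luminescence within 5 minutes. Percent activity scaled between DMSO and PTC124 positive control, with concentration-effect curves classified by fit quality and response.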

The test system of test [3] is CP237. Nature of the test: qHTS profiling for inhibitors of Plasmodium falciparum proliferation (AID 504749). Note: nearly all actives have a fitted effect of over 60% in size. The conditions noted are these: P. falciparum in erythrocytes, SYBR Green DNA, 72 h; series mostly up to 28.7 µM. The method, boiled down: (§1)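 Three-day growth assay of blood-stage parasites in erythrocytes (0.3% parasitemia, 2.5% hematocrit) at 37 C, 5% CO2, quantified by SYBR Green DNA staining after overnight detergent lysis.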

The subject of test [4] is CP268. The test is described as above. The settings on record: P. falciparum in erythrocytes, SYBR Green DNA, 72 h; series mostly up to 28.7 µM. In a few lines:
as §1

Test [5] relates to CP286. Described as above. The settings on record: P. falciparum in erythrocytes, SYBR Green DNA, 72 h; series mostly up to 28.7 µM. In a few lines: as §1
In test [6] the test system is DIV17. Described as above. The settings on record: P. falciparum in erythrocytes, SYBR Green DNA, 72 h; series mostly up to 28.7 µM. In a few lines:
as §1

In test [7] the test system is GB4. The description is as above. The conditions noted are these: P. falciparum in erythrocytes, SYBR Green DNA, 72 h; series mostly up to 28.7 µM. The method, boiled down:
as §1

Test [8] deals with PC15. The test is described as above. The settings on record: P. falciparum in erythrocytes, SYBR Green DNA, 72 h; series mostly up to 28.7 µM. In a few lines: as §1
The subject of test [9] is ATS95. Described as above. The settings on record: P. falciparum in erythrocytes, SYBR Green DNA, 72 h; series mostly up to 28.7 µM. In a few lines:
as §1

Test [10] has as its system CP194. The test is described as above. The settings on record: P. falciparum in erythrocytes, SYBR Green DNA, 72 h; series mostly up to 28.7 µM. The method, boiled down: as §1
For test [11], the system named is CP215. The test is described as above. The settings on record: P. falciparum in erythrocytes, SYBR Green DNA, 72 h; series mostly up to 28.7 µM. In a few lines:
as §1

Test [12] addresses Tyrosyl-DNA phosphodiesterase 1 (Homo sapiens) (UniProt Q9NUW8). Nature of the test: Confirmation Assay for Inhibitors of Tyrosyl-DNA Phosphodiesterase (TDP1) (AID 489007). Note: potency is the fitted concentration of half-maximal effect; nearly all actives have a fitted effect of over 40% in size. The settings on record: recombinant human TDP1 enzymatic activity, dose-response. In a few lines: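 Recombinant E. coli-expressed Tdp1 (1 nM final) was preincubated with compounds 15 min at room temperature, then reacted 5 min with 15 nM 5'-biotin/3'-phosphotyrosine-FITC DNA substrate; cleavage read as loss of AlphaScreen signal (10 ug/ml beads, 10 min).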

Test [13] deals with DNA dC->dU-editing enzyme APOBEC-3G (Homo sapiens) (UniProt Q9HC16). Nature of the test: qHTS for inhibitors of Vif-A3G interactions: Validation (AID 588379). In a few lines:
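HeLa cells stably expressing Vif and A3G-eYFP, 700 cells/well, incubated overnight at 37 deg C, then exposed to compound overnight at 37 deg C. Inhibition of Vif-mediated degradation read as increased yellow fluorescence (Ex 488/Em 500-530) by laser-scanning cytometry.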

Test [14] addresses Pyruvate kinase PKM (Homo sapiens) (UniProt P14618). Nature of the test: qHTS Assay for Inhibitors of Human Muscle Pyruvate Kinase (AID 958). The method, boiled down: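 Enzyme was run at intermediate activity so both inhibitors and activators could be detected. ATP formed from ADP and PEP by 0.1 nM human PKM2 during a 1 h room-temperature incubation was quantified by coupled luciferase luminescence.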

A short description of test [15]: Confirmation and Secondary Assay for Modulators of Hemoglobin Beta Chain Splicing at IVS2 654 locus (AID 910).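 Note: HeLa cells stably carrying EGFP split by mutant beta-globin IVS2-654 intron; per-well total GFP intensity by laser scanning cytometry after 2-day treatment.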 The method, boiled down: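 Readout: per-well total peak green fluorescence (488 nm ex, 500–520 nm em) from objects 5–250 µm, reflecting correct splicing of an EGFP-654 reporter. Compounds were applied for 2 days at 37 °C to overnight-plated HeLa EGFP-654 cells; controls were DMSO and 500 nM IVS2-654 PNA.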

Test [16] can be described thus: Confirmation and Secondary Assay for Modulators of Hemoglobin Beta Chain Splicing at IVS2 705 locus (AID 930).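 Note: HeLa cells stably expressing the EGFP-705 splicing reporter; GFP fluorescence per well restored by corrected splicing of the IVS2-705 intron in EGFP.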 In a few lines:
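Stable HeLa line with EGFP disrupted by mutant beta-globin intron 2 (705). Overnight attachment, then 2 days of compound at 37C, 5% CO2. Signal: peak GFP intensity summed over objects 5-250 µm.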

The target in test [17] is Pyruvate kinase (Leishmania mexicana) (UniProt Q27686). Nature of the test: qHTS Validation Assay for Activators of Leishmania Mexicana Pyruvate Kinase (AID 959). The method, boiled down: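 Mutant LmPYK (E451W), 0.2 nM, plus 0.5 mM PEP and 0.1 mM ADP in 50 mM imidazole pH 7.2 containing 0.01% Tween 20 and 0.05% BSA. Incubated 1 h at room temperature; luminescence via PKLight, normalized to DMSO.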

Records with an inconclusive call do not appear. Calls of active or inactive are those of the source. Calls come from the whole dose curve; as a rule, active = well fitted curve in the direction sought with a large enough effect; inconclusive = small, poorly fitted or top-dose-only effect, or another doubt; inactive = no such curve, though single readings can be large; an effect the other way counts as inactive or inconclusive.

Luciferin 4-monooxygenase (Photinus pyralis), sequence (P08659 whole entry, looked up): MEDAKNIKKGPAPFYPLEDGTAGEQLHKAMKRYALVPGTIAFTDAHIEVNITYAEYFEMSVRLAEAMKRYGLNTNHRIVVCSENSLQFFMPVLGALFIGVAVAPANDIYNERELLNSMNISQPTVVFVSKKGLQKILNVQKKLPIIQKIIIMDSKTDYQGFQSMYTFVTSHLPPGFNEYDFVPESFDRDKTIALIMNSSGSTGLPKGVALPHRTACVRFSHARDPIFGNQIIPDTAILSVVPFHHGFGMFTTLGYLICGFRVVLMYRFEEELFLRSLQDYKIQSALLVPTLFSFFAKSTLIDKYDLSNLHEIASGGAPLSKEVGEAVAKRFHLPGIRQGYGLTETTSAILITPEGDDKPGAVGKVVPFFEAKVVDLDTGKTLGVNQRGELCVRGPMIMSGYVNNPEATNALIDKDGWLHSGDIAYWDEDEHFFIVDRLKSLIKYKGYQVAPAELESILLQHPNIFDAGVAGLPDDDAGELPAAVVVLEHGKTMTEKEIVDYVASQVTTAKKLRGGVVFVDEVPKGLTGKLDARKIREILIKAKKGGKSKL
Ubiquitin carboxyl-terminal hydrolase 1 (Homo sapiens), sequence (O94782 whole entry, looked up): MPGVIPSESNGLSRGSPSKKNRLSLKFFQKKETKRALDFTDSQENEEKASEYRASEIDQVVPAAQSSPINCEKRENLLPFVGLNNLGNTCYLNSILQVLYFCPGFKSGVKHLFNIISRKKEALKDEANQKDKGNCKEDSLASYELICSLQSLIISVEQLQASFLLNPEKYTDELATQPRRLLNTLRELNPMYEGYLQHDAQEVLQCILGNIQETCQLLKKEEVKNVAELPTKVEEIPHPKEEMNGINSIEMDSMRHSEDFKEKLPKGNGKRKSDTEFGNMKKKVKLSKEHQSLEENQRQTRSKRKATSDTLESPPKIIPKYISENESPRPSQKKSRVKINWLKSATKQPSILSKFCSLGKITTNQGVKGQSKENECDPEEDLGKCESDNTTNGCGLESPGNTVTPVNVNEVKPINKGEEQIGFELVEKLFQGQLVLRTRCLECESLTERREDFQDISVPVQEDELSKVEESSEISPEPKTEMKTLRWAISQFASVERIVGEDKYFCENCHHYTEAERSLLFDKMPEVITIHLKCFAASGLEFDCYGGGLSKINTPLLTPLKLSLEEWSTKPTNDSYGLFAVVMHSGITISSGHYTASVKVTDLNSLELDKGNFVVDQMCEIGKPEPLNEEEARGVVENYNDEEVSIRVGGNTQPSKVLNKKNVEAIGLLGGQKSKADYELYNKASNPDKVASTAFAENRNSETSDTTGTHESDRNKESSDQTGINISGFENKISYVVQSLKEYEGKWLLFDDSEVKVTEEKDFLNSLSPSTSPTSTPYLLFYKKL
DNA dC->dU-editing enzyme APOBEC-3G (Homo sapiens), sequence (Q9HC16 whole entry, looked up): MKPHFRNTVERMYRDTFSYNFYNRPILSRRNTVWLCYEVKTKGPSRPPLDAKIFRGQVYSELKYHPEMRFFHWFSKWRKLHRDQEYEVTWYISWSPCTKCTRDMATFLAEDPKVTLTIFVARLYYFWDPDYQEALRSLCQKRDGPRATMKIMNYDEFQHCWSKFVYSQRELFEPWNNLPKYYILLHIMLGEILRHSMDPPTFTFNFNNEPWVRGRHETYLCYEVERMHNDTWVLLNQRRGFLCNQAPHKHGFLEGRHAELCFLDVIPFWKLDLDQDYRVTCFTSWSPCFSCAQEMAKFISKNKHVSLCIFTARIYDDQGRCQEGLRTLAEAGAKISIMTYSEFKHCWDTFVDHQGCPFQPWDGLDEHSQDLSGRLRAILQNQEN
Pyruvate kinase PKM (Homo sapiens), sequence (P14618 whole entry, looked up): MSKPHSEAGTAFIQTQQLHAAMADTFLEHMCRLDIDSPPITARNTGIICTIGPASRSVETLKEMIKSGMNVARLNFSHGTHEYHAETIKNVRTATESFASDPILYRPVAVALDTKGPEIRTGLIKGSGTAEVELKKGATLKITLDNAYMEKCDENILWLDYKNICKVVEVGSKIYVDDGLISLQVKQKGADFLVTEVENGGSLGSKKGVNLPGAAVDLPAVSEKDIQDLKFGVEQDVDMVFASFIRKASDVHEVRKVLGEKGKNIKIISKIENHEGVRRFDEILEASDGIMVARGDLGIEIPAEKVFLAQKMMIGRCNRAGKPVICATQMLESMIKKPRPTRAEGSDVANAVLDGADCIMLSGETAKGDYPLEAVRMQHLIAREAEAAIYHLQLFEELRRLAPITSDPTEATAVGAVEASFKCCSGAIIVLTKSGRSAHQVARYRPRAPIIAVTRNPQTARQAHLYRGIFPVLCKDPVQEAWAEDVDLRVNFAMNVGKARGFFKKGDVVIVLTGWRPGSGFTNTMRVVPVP
Pyruvate kinase (Leishmania mexicana), sequence (Q27686 2-499 E452W): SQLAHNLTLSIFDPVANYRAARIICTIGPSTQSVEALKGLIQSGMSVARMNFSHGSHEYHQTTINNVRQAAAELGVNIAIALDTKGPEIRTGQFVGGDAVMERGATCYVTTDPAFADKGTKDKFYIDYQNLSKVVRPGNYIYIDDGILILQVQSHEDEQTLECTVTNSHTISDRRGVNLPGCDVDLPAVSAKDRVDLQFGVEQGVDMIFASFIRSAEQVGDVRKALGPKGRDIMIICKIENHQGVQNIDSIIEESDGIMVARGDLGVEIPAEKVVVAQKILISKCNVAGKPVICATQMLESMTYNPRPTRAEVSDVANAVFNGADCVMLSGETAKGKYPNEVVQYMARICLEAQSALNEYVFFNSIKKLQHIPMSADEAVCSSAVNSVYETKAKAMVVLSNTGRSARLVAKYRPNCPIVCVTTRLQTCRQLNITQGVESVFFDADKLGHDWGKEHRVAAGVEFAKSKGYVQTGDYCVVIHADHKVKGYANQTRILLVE
Tyrosyl-DNA phosphodiesterase 1 (Homo sapiens), sequence (Q9NUW8 whole entry, looked up): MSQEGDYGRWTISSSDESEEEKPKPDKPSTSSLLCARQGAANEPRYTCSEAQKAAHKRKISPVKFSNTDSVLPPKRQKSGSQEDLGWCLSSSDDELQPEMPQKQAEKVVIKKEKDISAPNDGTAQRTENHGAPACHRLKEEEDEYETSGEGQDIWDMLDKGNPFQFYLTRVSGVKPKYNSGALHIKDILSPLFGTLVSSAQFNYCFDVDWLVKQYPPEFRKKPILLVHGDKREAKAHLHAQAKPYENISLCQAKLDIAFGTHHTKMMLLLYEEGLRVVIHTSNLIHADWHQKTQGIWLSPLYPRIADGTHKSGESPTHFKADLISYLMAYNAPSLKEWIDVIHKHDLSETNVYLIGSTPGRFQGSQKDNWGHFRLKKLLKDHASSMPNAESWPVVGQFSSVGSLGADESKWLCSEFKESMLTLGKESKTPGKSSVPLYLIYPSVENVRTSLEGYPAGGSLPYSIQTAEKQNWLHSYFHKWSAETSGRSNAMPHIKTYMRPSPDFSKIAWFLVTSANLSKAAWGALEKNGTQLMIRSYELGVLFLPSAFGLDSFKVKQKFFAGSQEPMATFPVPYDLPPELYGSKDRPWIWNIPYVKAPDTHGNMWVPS

Turning to `C[N+]1(C)[C@@H]2CC(OC(=O)[C@@H](CO)c3ccccc3)C[C@@H]1[C@H]1O[C@H]12` (stereo partly drawn), the Potency entry in [1], in test [3], in [4], in test [5], in [6] and in test [7] was “inactive” in each case. Moreover, the Potency result in test [8] is “inactive”. In addition, in test [2], the compound was classed as inactive.

Regarding `N[C@H](COP(=O)(O)O)C(=O)O`, the Potency entry in [1], in test [9], in test [10], in test [11], in test [3] and in test [4] was “inactive” throughout. Also, the Potency entry in test [5], in test [6], in test [7] and in test [8] was “inactive” each time. Moreover, in test [2], the compound was classed as inactive.

As to `CN(C)[C@H]1C(=O)C(C(=O)NCN2CCCC2)=C(O)[C@]2(O)C(=O)C3=C(O)c4c(O)cccc4[C@](C)(O)[C@H]3C[C@H]12`, the Potency in test [12] is 79.4 nM (active). Also, the Potency entry in test [9], in test [10], in test [11], in test [3], in test [4] and in test [5] was “inactive” each time. Besides, the Potency entry in [6] and in [8] was “inactive” throughout.

Turning to `Oc1ccc([C@@H]2CNCCc3c2cc(O)c(O)c3Cl)cc1`, the outcome in test [13] was inactive.

In the case of `O=C1O/C(=C\Br)CC[C@@H]1c1cccc2ccccc12`, the result in test [14] was inactive.

For the compound `Nc1nc(Cl)nc2c1ncn2[C@@H]1O[C@@H](CO)[C@@H](O)[C@H]1O`, the compound was called inactive in [15] and in [16].

For the compound `N.N.N.N.N.N.N.N.N.N.N.N.N.N.O.O.[Ru].[Ru].[Ru]`, the Potency entry in test [17] was “inactive”.

For the compound `C[C@@H]1C[C@H]2[C@H]3C[C@@H](F)C4=CC(=O)C=C[C@]4(C)[C@@]3(Cl)[C@@H](O)C[C@@]2(C)[C@@H]1C(=O)COC(=O)C(C)(C)C`, the compound was called inactive in test [2]. In addition, the Potency result in [9], in test [10], in [11] and in test [7] was “inactive” throughout.
